Data: PubChem BioAssay AID540303 (National Center for Advancing Translational Sciences (NCATS), 2011)
About 1,000 (0.3%) of roughly 330,000 compounds were called active. Another 3% or so got no clear call; they are omitted. The call rests on the fitted dose curve; in most records, active means well fitted inhibition curve with a large enough effect; inconclusive means small, poorly fitted or top-dose-only effect; inactive means no such curve, though single readings can be large or run the other way; tested in mouse RAW 264.7 cells. Only a selection was taken, and actives are over-represented in it overall.

experiment: qHTS for Inhibitors of Cell Surface uPA Generation; settings: cell surface uPA generation assay; series mostly up to 38.3 µM; further: nearly all actives have a fitted effect of over 55% in size
Procedure, shortened: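 Using RAW 264.7 macrophages, the screen measures whether compounds keep cellular ATP up by preventing uPA-driven LF translocation. Treatment lasted 24 h at 37 C, with a final top concentration of 38.3 uM, and luminescence was the readout.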
Potency means the concentration at half of the fitted maximal effect.

Potency, active:
Cc1ccc(CNC(=O)Cn2cnc3c(NCc4ccccc4)ncnc32)o1 11.2 µM
Nc1c(C(=O)NCc2ccccc2)nnn1Cc1cccc(Cl)c1 11.2 µM
Cc1ccc2c(c1)C1CN(C)CCC1N2S(=O)(=O)c1ccc(Oc2ccc([N+](=O)[O-])cc2)cc1 (stereo unspecified) 8.91 µM
CC(=O)Nc1ccc(Nc2c3ccccc3nc3ccccc23)cc1 1 µM
CCOC(=O)c1c(C)[nH]c2c1-c1ccccc1C(=O)C2=O 5.62 µM
CCN(CC)CCNC(=O)c1ccc(NC(=O)c2cc(-c3ccncc3)nc3ccccc23)cc1 10 µM
COc1ccc(-c2ccc(OC(=O)NC3CCS(=O)(=O)C3)cc2)cc1 (stereo unspecified) 10 µM
COc1cc(/C=N\NC(=O)c2nonc2N)c(OC)cc1Br 7.94 µM
COc1cc(SC)ccc1C(=O)Nc1nc(C)cs1 0.891 µM
Cc1c(/C=N\NC(=O)c2cc3ccccc3o2)c2ccccc2n1C 3.55 µM
COC(=O)c1c(CCl)noc1C(=O)NC(C)C 10 µM
CN(Cc1ccccc1)CC(O)COc1ccc(CNCc2cc3ccccc3s2)cc1 (stereo unspecified) 10 µM

Potency, inactive:
Cc1cc(NC(=O)C(C)SCC(=O)Nc2cccc(S(=O)(=O)N3CCCCCC3)c2)no1 (stereo unspecified)
C[C@]12CCC(=O)C=C1C=CC1C2CC[C@@]2(C)C1CC[C@@]21CCC(=O)O1 (stereo partly specified)
Cc1ccc(S(=O)(=O)n2oc(=O)c(C3CCCCC3)c2N)cc1
O=C(NCCCN1CCOCC1)c1ccc2c(c1)N(Cc1cccc(F)c1)C(=O)c1ccccc1S2
CC(NC(=O)c1ccccc1)C(=O)OCC(=O)Nc1cccc(S(=O)(=O)N2CCCC2)c1 (stereo unspecified)
c1ccc(CCc2ccccn2)cc1
CN(O)C(=S)c1ccccc1
C=CCCC(=O)N1C[C@H]2CON(C)[C@H]2C[C@H]1c1cccc(Nc2ccccc2)c1
CN(C(=O)c1cc2c(=O)n3ccccc3nc2s1)C1CCCCC1
NC(CSC1(c2ccccc2)c2ccccc2-c2ccccc21)C(=O)O (stereo unspecified)
C[C@H](O)[C@@H]1C(=O)N2CCc3ccc(N4CCOCC4)cc3[C@@H]2C[C@@H]1N(C)C(=O)C(C)(C)C
CN(C)CCNC(=O)c1ccc(Cl)c2cc3ccccc3nc12
COC(=O)C(C)Oc1ccc2c(c1)O/C(=C\c1cccc(Br)c1)C2=O (stereo unspecified)
Oc1ccc(/C=N/Nc2ccc(C(F)(F)F)cn2)cc1O
COC(=O)c1ccc(NCc2cc(O)ccc2O)cc1
O=C(CC(=O)c1cccnc1)c1ccccc1
CCOC(=O)c1c(C)[nH]c(C)c1S(=O)(=O)N(C)CC(=O)Nc1ccccc1C
COc1cccc(C=CC(=O)C=CC=Cc2ccccc2)c1
CCOC(=O)c1ccccc1OC(=O)Oc1ccccc1C(=O)OCC
C=CCN(C(=O)Nc1ccc2c(c1)nc(C)n2C)c1ccccc1
COc1ccc(OC)c(/C=C/C(=O)OCC(=O)Nc2ccc3c(c2)OCCO3)c1
COc1ccc(-c2cn3cccnc3n2)cc1
O=C(/C=C\c1ccc2c(c1)OCO2)NC1(C(=O)Nc2ccc3c(c2)OCCO3)CCCCC1
COc1ccc(Br)cc1/C=N/Nc1ccc(S(=O)(=O)Nc2ccccc2C(=O)O)cc1[N+](=O)[O-]
S=C(Nc1ccccc1)Nc1ccc2ccccc2c1
CC(=O)Oc1ccc(OC(C)=O)c2c1C1C=CC2CC1
COc1ccc(-c2ccc3c(c2)[C@@H]2C[C@H](N(C)S(=O)(=O)c4ccccc4)[C@H]([C@H](C)O)C(=O)N2CC3)cc1
COc1ccc(-c2ccc3c(c2)C2CC3CCN2CCC#N)cc1 (stereo unspecified)
Cc1ccc(S(=O)(=O)N2CCC(C(=O)N3CCCCCCC3)CC2)cc1
NC1=NOC(=O)C1C1CCCCC1 (stereo unspecified)
CC(Nc1ccc([N+](=O)[O-])cc1[N+](=O)[O-])c1ccccc1 (stereo unspecified)
Nc1ccc2c(c1)C(=Cc1cccnc1)c1ccccc1-2
O=c1nc(NO)ccn1C1CCCO1 (stereo unspecified)
Cc1ccc(OCCNC(=O)c2cccc(S(=O)(=O)N3CCN(Cc4ccccc4)CC3)c2)cc1
C/C(=N\Nc1ccc(Cl)nn1)c1ccccc1O
COn1c(-c2ccc(Cl)cc2Cl)nc2ncccc21
O=C(Nc1ccn(CCCNCc2ccc3[nH]ccc3c2)c(=O)n1)OCc1ccccc1
CC/C(=C(/c1ccccc1)c1ccc(OCC[N+](C)(C)C)cc1)c1ccccc1
COC(=O)Cc1nc2c(N)nc(N)nc2[nH]c1=O
CC(=O)N1CCc2ccc(N)cc21
CCC1([N+](=O)[O-])COC(c2ccc(C(C)C)cc2)OC1 (stereo unspecified)
CCCCN(C(=O)CSCc1ccc(C)cc1)c1c(N)n(Cc2ccccc2)c(=O)[nH]c1=O
CN(C(=O)CSc1nncc2ccccc12)C1CCCCC1
Cc1ccc2c(c1)C1CN(C)CCC1N2S(=O)(=O)c1cccc(F)c1 (stereo unspecified)
NS(=O)(=O)c1cccnc1Nc1cccc(Cl)c1
O=C1c2ccccc2C(=O)N1Cc1cc(-c2ccccc2Cl)no1
COc1ccc2c(c1)O/C(=C\c1ccccc1O)C2=O
CC(=NNC(=S)N1CCCCCC1)c1ccccn1
Oc1ccc(Br)cc1C=Nc1ccc2[nH]ncc2c1
CC(=O)c1cccc(-c2ccc(CN3C(CC(C)C)C(=O)N(Cc4cn(CC5CCCCC5)nn4)CCS3(=O)=O)cc2)c1 (stereo unspecified)
CNN/C(N=Cc1ccc([N+](=O)[O-])s1)=N\S(=O)(=O)c1cc(C)c(Cl)cc1SCc1ccccc1
CCCCOc1ccc(CSC(=N)N)cc1[N+](=O)[O-]
O=C(NN=Cc1ccccc1)c1ccccc1
CN1CCN(CCCNC(=O)c2ccc(/C=C3\Oc4ccccc4N(Cc4ccc(Cl)cc4)C3=O)cc2)CC1
